Whole data set: some 35,000 sequences, median “fluorescence intensity (a.u.)” near 10,000, cut for the highest 2% near 52,000. Many of the other results were omitted from the sample, so the highest values are more common in it than they were.
Target: T1, OsWOX13 (Oryza sativa, UniProt Q5QMM3 1-267)
T1 sequence: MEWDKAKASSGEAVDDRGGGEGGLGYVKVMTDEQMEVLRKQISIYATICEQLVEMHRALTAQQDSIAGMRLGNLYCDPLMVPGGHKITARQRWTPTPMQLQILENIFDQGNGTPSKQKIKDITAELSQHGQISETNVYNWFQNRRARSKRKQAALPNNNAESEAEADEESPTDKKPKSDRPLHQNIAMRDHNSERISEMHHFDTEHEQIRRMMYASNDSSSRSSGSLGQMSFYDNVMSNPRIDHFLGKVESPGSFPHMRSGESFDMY
Assay: protein-binding microarray (RPBM); PBS, 2% BSA, 51.3 ng/ul salmon testes DNA, 50 uM zinc acetate, 200 nM TF, 25 C, 1 h; high values mean tight binding
Conditions: protein: recombinant; tags: N-terminal polyhistidine and DsRed monomer fusion (pET32a); label: CyDye5-dUTP incorporated in the synthesized complementary strand; 3' TTTTT single-stranded linker to array surface; dsDNA, one strand shown
Method in brief: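 The binding signal for each feature is its fluorescence intensity in arbitrary units. An Axon 4000B scanner was used to read a custom Agilent array that had been made double-stranded with Cy5-dUTP primer extension, blocked with 2% BSA, incubated at 25 °C for 1 h with 200 nM protein in PBS, 2% BSA, salmon testes DNA and 50 µM zinc acetate, and washed. The protein was an N-terminal polyhistidine–DsRed transcription factor fusion from E. coli BL21-CodonPlus, purified on Ni–NTA.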

Sequence | binding signal
GATGAAACATATATTGACTGTAACATGTAGATTACATGATCGGAGTCACCTAGTGCAG | 6110 fluorescence intensity (a.u.)
TGTTGTTAGATGATAAAACATGATTAATATTTTATGCGTGCGGAGTCACCTAGTGCAG | 3610 fluorescence intensity (a.u.)
CATTAAGAGTGATTGAATCTTGTTCTAAACATTAACTTTTCGGAGTCACCTAGTGCAG | 26300 fluorescence intensity (a.u.)
GGATAAAATTTAAATTGTACCAGTTTACGACGAATTACATCGGAGTCACCTAGTGCAG | 8600 fluorescence intensity (a.u.)
TGTTATAATAGTGTAGATTGATCGATATAATTGTATATGACGGAGTCACCTAGTGCAG | 3170 fluorescence intensity (a.u.)
AAGATTGAAGGCAACCAAACCAACAAGGATGGATGCTTCTCGGAGTCACCTAGTGCAG | 16500 fluorescence intensity (a.u.)
TTAAATTGGATCTGATTGATTTGTTTAAGGAAACCACCGGCGGAGTCACCTAGTGCAG | 54600 fluorescence intensity (a.u.)
ACTCATGCTTACTTGATTGATAGTGGAAGAACCTTTTCTTCGGAGTCACCTAGTGCAG | 28200 fluorescence intensity (a.u.)
AGCTGAAATTAAGAACAGACAGACATGATCACAGATCGAGCGGAGTCACCTAGTGCAG | 10100 fluorescence intensity (a.u.)
CTTCTAATTTTGTTAATTGGGAAGACATCATAGAGTGGAACGGAGTCACCTAGTGCAG | 65400 fluorescence intensity (a.u.)
GAAGTTTAATTATCATAAGATTGTGATGGTTATGTATGGTCGGAGTCACCTAGTGCAG | 31700 fluorescence intensity (a.u.)
AATTAATCATGCAATAAAACAAATTTCGTTTTGCGTGCTACGGAGTCACCTAGTGCAG | 6310 fluorescence intensity (a.u.)
TTCGCTTTGATGGACGGCTCAGATCGGCTCCTAATCCATCCGGAGTCACCTAGTGCAG | 3310 fluorescence intensity (a.u.)
TTTGGATTGGCCAGAACAAGATATACTTTCGAATCTTTTGCGGAGTCACCTAGTGCAG | 11300 fluorescence intensity (a.u.)
TGTTTGCGATTGATTTGTACTACACAGTGGGTGCTTCTCCCGGAGTCACCTAGTGCAG | 35300 fluorescence intensity (a.u.)
TCTTTGATTGGTGGCGGTGTTGAATTGAATTGAATTGATCCGGAGTCACCTAGTGCAG | 46300 fluorescence intensity (a.u.)
TTGACTATTAAATTGGCTATAGATAAATTGGAGCTAGTAGCGGAGTCACCTAGTGCAG | 23600 fluorescence intensity (a.u.)
ATAAAATTTAATATTAAATATGCATTTGAACAGCTATAAACGGAGTCACCTAGTGCAG | 6360 fluorescence intensity (a.u.)
AGTGATTAGTGAAGCAAAGGAAGACGACGAGTGACACGAGCGGAGTCACCTAGTGCAG | 21900 fluorescence intensity (a.u.)
GATAATAGATAATAGATAGATTGAAGATTAGGAAAGGGAACGGAGTCACCTAGTGCAG | 54800 fluorescence intensity (a.u.)
AGTTCCCTCTAATTATAATTATAATGTCCTTGGTTTAGGACGGAGTCACCTAGTGCAG | 16200 fluorescence intensity (a.u.)
CCTTCGATTATTGGCACGGATTGTTTATCCAGGTAAGACTCGGAGTCACCTAGTGCAG | 13300 fluorescence intensity (a.u.)

Sequence | binding signal
AATTGAGACTTCGGTAAAACTTAAGGGACTAAATTAACTACGGAGTCACCTAGTGCAG | 52700 fluorescence intensity (a.u.)
CTAAACACGTCCTATCATGTCACGTAGATAATATGACACGCGGAGTCACCTAGTGCAG | 4110 fluorescence intensity (a.u.)
AAATTAAATTGCCCGGATCAATGGCTACAAATACCCCATGCGGAGTCACCTAGTGCAG | 15200 fluorescence intensity (a.u.)
CGGTTAGATTACATTGGTACCTCATGATATCTCGTACCTCCGGAGTCACCTAGTGCAG | 4680 fluorescence intensity (a.u.)
TCTAACTGTGGATAATATCTGACAGGAAATTTGATATCAACGGAGTCACCTAGTGCAG | 6210 fluorescence intensity (a.u.)
TTTTGATTGACAGCGGAAATTACTCGATATTGTTCTTCAACGGAGTCACCTAGTGCAG | 64300 fluorescence intensity (a.u.)
ATTGATGATTTAATGAAACTAATTTGATATTGTAGATGTTCGGAGTCACCTAGTGCAG | 48300 fluorescence intensity (a.u.)
TAATATTTAATTTCTATCAACATCTGACTACTTAATATTGCGGAGTCACCTAGTGCAG | 7790 fluorescence intensity (a.u.)
AGCGATTAGTAAGTGGATTGGATCTAACTAAGCTTGCTACCGGAGTCACCTAGTGCAG | 9310 fluorescence intensity (a.u.)
TTTAATTGATGGAGCGGTAATGGTAATAGTTCTTCACTCACGGAGTCACCTAGTGCAG | 57300 fluorescence intensity (a.u.)
AGTTCAATTGCTTTGATGAGTGAGCAGAGAGATGATGCAGCGGAGTCACCTAGTGCAG | 3420 fluorescence intensity (a.u.)
ACTATATAATTAAAATAGATTTCACCCGTTGCAACGCACGCGGAGTCACCTAGTGCAG | 13300 fluorescence intensity (a.u.)
CATTGAATGTTTGGACACTAATTATAAATATTAAACGTAGCGGAGTCACCTAGTGCAG | 9090 fluorescence intensity (a.u.)
ATTACATACCTGATTGAGTTGGTACTACAAGGCAGGGAGCCGGAGTCACCTAGTGCAG | 16400 fluorescence intensity (a.u.)
CATGATTTGACAATATGGTGATACAGTAAATATTTGCTAACGGAGTCACCTAGTGCAG | 40600 fluorescence intensity (a.u.)
TTGACTTGTACATAGTAATGATTGGCAGGTAATGACGTACCGGAGTCACCTAGTGCAG | 24100 fluorescence intensity (a.u.)
ATCGTATCATTGATTTTCACTTAATATGGTGGACCCATCACGGAGTCACCTAGTGCAG | 12700 fluorescence intensity (a.u.)
ACACATAATGTAATCTATTTTGATATAACCAAAAGCTGTTCGGAGTCACCTAGTGCAG | 7540 fluorescence intensity (a.u.)
CTTTACAATTAATACATGTTCCACTTGTCTCTCTCACAGACGGAGTCACCTAGTGCAG | 4970 fluorescence intensity (a.u.)
ACAGACATAAATACGATTGATTAAGTAGTAGCCTAGCTAACGGAGTCACCTAGTGCAG | 14600 fluorescence intensity (a.u.)
ATGTGATTGATTCTGCTGGTGGATTCTCTCTTCGGTTTGCCGGAGTCACCTAGTGCAG | 62800 fluorescence intensity (a.u.)

Reference: publication PMC7819943, “Rice protein-binding microarrays: a tool to detect cis-acting elements near promoter regions in rice”
